# Columns and labels:
# Experiment in all cases: DAPPL (digital affinity profiling via proximity ligation, sequencing); 10 mM Tris-HCl pH 7.5, 50 mM NaCl, 1 mM DTT, 4% glycerol, room temperature, 30 min; GST-TFs on glutathione beads, 16-mer random dsDNA library, 0.1% formaldehyde crosslink after washing; high values mean tight binding
# FEV = target: T1, FEV (Homo sapiens, UniProt Q99581 1-238); conditions: protein: recombinant; tags: N-terminal GST; dsDNA, one strand shown
# T1 sequence: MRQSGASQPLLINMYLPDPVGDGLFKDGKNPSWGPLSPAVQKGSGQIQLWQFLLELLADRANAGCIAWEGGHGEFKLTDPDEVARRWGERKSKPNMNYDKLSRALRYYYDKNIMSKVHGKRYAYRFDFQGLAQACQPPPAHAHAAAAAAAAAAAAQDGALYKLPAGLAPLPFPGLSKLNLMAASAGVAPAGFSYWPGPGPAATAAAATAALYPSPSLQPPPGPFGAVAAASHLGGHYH
# How it was run: (§1)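 Binding signal is each hexamer's read frequency for a factor divided by its frequency in the tag-only sample. The factors were GST-fused human transcription factors from yeast, captured on glutathione beads, DNA-barcoded and pooled with that sample. Pools were incubated with 200 nmole of a random double-stranded 16-mer DNA library in Tris/NaCl/DTT/glycerol buffer at room temperature for 30 min, then washed, crosslinked with 0.1% formaldehyde, proximity-ligated with BsaI/T4 ligase (1 h, 37 °C), PCR-amplified and sequenced on an Illumina NextSeq500.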
# ETV5 = ETV5 (Homo sapiens, UniProt P41161 1-510); conditions: protein: recombinant; tags: N-terminal GST; dsDNA, one strand shown
# How it was run: as §1
# HSF1 = HSF1 (Homo sapiens, UniProt Q00613 1-529); conditions: protein: recombinant; tags: N-terminal GST; chain copies: 3; dsDNA, one strand shown
# How it was run: as §1
# SPIC = target: T2, SPIC (Homo sapiens, UniProt Q8N5J4 1-248); conditions: protein: recombinant; tags: N-terminal GST; dsDNA, one strand shown
# T2 sequence: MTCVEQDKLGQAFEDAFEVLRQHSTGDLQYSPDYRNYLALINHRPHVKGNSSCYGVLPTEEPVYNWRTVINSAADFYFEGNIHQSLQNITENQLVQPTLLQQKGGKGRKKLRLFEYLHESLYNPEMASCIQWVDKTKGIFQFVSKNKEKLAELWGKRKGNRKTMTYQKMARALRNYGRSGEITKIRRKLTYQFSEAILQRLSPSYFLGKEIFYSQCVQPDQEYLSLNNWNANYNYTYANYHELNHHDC
# How it was run: as §1
# ELF4 = ELF4 (Homo sapiens, UniProt Q99607 1-663); conditions: protein: recombinant; tags: N-terminal GST; dsDNA, one strand shown
# How it was run: as §1
# ELK4 = target: T3, ELK4 (Homo sapiens, UniProt P28324-2 1-405); conditions: protein: recombinant; tags: N-terminal GST; dsDNA, one strand shown
# T3 sequence: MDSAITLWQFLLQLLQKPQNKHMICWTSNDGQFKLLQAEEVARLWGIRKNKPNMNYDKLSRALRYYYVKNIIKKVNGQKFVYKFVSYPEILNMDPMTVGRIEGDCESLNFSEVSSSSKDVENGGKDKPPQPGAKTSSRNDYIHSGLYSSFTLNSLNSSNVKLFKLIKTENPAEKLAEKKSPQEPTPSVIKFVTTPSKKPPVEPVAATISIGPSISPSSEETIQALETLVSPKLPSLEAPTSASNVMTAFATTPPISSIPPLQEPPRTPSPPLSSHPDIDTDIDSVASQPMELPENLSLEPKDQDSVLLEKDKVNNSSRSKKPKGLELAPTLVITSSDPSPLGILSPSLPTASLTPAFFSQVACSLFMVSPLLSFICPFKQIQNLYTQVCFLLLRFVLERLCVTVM
# How it was run: as §1
# ETV2 = target: T4, ETV2 (Homo sapiens, UniProt O00321 1-342); conditions: protein: recombinant; tags: N-terminal GST; dsDNA, one strand shown
# T4 sequence: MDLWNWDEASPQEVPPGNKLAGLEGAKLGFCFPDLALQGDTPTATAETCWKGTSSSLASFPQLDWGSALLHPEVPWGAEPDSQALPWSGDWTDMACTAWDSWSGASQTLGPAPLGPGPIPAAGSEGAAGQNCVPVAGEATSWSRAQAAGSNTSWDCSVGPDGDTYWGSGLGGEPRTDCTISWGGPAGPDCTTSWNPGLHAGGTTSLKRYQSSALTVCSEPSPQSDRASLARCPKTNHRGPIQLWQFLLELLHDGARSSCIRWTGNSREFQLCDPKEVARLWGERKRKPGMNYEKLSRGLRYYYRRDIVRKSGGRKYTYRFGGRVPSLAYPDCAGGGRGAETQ
# How it was run: as §1
# ELF3 = target: T5, ELF3 (Homo sapiens, UniProt P78545 1-371); conditions: protein: recombinant; tags: N-terminal GST; dsDNA, one strand shown
# T5 sequence: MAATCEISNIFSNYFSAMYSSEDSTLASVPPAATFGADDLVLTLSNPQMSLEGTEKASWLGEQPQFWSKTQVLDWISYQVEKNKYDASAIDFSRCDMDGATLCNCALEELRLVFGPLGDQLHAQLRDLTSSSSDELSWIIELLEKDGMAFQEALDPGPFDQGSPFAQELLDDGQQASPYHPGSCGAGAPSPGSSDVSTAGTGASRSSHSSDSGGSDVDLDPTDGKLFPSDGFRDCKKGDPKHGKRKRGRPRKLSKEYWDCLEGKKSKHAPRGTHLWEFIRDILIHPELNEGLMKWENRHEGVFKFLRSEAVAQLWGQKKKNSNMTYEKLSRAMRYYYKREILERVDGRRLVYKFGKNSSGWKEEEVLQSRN
# How it was run: as §1
# CRX = CRX (Homo sapiens, UniProt O43186 1-299); conditions: protein: recombinant; tags: N-terminal GST; dsDNA, one strand shown
# How it was run: as §1
# ETV1 = ETV1 (Homo sapiens, UniProt P50549 1-477); conditions: protein: recombinant; tags: N-terminal GST; dsDNA, one strand shown
# How it was run: as §1
# ERF = target: T6, ERF (Homo sapiens, UniProt P50548 1-548); conditions: protein: recombinant; tags: N-terminal GST; dsDNA, one strand shown
# T6 sequence: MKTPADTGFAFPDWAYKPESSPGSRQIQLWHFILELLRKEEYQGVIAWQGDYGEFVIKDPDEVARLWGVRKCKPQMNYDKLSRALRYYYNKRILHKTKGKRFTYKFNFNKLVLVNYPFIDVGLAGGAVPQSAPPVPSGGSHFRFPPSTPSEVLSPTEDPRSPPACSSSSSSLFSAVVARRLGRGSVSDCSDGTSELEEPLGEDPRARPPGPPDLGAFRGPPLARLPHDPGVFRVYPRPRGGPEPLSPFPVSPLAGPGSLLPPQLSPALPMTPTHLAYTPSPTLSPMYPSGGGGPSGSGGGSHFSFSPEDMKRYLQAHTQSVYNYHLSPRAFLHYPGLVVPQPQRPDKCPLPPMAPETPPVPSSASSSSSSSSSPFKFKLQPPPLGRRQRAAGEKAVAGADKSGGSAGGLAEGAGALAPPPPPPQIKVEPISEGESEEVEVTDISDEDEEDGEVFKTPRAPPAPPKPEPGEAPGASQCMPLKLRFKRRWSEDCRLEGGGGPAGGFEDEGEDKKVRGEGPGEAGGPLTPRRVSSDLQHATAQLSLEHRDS
# How it was run: as §1
# ETV3L = target: T7, ETV3L (Homo sapiens, UniProt Q6ZN32 1-361); conditions: protein: recombinant; tags: N-terminal GST; dsDNA, one strand shown
# T7 sequence: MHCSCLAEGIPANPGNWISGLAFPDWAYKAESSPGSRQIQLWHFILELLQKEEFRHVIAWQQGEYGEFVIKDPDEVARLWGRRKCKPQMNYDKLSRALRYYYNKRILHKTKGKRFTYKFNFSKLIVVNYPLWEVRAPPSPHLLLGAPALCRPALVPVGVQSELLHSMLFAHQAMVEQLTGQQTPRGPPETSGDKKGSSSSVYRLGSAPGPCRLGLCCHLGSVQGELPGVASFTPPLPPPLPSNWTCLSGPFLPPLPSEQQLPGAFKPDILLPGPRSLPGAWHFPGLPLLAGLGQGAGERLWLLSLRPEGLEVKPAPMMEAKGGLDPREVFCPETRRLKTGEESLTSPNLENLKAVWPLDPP
# How it was run: as §1
# ETS2 = target: T8, ETS2 (Homo sapiens, UniProt P15036 1-469); conditions: protein: recombinant; tags: N-terminal GST; dsDNA, one strand shown
# T8 sequence: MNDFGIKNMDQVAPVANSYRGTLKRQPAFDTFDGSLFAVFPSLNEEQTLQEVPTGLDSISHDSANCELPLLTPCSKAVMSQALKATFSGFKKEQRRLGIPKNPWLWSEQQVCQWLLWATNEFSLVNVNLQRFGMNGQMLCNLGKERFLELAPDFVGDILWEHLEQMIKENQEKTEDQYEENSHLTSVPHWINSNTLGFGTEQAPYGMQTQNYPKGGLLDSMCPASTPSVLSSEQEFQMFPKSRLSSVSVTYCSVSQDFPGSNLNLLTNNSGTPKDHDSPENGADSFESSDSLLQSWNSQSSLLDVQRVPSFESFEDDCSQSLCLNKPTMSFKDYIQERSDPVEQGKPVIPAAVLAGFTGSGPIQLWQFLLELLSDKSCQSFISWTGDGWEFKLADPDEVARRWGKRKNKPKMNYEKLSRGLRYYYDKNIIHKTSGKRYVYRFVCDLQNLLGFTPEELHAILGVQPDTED
# How it was run: as §1
# SPDEF = target: T9, SPDEF (Homo sapiens, UniProt O95238 1-335); conditions: protein: recombinant; tags: N-terminal GST; dsDNA, one strand shown
# T9 sequence: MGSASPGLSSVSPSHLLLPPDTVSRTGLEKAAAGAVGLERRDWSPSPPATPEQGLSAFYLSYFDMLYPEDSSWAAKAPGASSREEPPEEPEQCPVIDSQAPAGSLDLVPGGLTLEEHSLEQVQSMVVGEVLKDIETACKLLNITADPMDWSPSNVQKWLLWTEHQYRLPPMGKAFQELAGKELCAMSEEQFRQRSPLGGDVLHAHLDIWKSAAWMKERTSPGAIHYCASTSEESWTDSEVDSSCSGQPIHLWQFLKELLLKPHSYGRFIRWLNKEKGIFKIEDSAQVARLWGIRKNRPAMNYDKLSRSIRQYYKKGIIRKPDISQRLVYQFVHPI
# How it was run: as §1
# ETV7 = target: T10, ETV7 (Homo sapiens, UniProt Q9Y603 1-341); conditions: protein: recombinant; tags: N-terminal GST; dsDNA, one strand shown
# T10 sequence: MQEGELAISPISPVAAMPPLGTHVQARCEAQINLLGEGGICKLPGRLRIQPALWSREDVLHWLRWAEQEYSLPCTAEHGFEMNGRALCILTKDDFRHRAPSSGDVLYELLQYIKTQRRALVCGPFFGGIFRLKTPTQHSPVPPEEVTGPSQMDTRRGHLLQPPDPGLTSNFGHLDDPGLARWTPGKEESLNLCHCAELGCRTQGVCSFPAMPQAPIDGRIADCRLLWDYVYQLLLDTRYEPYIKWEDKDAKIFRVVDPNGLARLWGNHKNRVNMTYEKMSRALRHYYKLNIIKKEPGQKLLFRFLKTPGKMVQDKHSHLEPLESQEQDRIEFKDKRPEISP
# How it was run: as §1
# ELF5 = target: T11, ELF5 (Homo sapiens, UniProt Q9UKW6-2 1-255); conditions: protein: recombinant; tags: N-terminal GST; dsDNA, one strand shown
# T11 sequence: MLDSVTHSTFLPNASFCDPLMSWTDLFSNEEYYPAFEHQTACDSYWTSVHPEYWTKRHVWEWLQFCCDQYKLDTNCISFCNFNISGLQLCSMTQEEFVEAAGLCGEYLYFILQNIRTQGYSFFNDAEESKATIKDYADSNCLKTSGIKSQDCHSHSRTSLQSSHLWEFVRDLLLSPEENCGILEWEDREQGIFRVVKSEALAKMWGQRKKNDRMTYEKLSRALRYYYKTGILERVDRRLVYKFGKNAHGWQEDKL
# How it was run: as §1
# ETV3 = target: T12, ETV3 (Homo sapiens, UniProt P41162-2 1-143); conditions: protein: recombinant; tags: N-terminal GST; dsDNA, one strand shown
# T12 sequence: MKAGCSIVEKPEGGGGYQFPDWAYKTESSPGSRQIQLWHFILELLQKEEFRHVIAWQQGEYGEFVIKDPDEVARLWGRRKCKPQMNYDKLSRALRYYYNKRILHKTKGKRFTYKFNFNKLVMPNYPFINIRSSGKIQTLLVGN
# How it was run: as §1
# ETV6 = ETV6 (Homo sapiens, UniProt P41212 1-452); conditions: protein: recombinant; tags: N-terminal GST; dsDNA, one strand shown
# How it was run: as §1
# ETV5, sequence (P41161 whole entry): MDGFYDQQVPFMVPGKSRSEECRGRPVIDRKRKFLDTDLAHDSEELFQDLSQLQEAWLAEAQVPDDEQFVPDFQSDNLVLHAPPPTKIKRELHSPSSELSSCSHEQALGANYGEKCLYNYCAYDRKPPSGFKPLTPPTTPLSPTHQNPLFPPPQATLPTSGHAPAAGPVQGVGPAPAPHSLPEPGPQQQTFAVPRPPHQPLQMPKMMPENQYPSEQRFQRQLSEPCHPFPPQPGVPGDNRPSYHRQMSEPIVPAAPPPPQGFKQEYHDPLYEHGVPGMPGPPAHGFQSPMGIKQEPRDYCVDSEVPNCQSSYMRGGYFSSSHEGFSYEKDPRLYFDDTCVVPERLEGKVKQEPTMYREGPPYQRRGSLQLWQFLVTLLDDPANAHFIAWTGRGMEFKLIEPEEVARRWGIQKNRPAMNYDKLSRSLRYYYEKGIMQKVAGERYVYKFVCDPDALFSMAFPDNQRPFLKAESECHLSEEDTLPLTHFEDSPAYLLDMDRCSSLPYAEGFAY
# HSF1, sequence (Q00613 whole entry): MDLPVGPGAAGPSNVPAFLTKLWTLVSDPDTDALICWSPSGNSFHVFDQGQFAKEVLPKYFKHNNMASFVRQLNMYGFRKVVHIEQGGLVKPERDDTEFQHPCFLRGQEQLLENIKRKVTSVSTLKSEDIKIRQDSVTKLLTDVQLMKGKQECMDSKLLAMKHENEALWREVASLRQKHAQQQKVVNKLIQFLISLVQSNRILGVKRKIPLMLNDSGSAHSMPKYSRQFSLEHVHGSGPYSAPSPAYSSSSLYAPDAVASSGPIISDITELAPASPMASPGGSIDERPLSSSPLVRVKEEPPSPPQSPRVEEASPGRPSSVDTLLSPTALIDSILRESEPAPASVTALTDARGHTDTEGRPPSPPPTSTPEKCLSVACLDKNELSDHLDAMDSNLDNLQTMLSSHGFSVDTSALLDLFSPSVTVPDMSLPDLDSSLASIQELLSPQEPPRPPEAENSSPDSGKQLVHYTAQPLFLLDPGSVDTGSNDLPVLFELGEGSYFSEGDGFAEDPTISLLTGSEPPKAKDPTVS
# ELF4, sequence (Q99607 whole entry): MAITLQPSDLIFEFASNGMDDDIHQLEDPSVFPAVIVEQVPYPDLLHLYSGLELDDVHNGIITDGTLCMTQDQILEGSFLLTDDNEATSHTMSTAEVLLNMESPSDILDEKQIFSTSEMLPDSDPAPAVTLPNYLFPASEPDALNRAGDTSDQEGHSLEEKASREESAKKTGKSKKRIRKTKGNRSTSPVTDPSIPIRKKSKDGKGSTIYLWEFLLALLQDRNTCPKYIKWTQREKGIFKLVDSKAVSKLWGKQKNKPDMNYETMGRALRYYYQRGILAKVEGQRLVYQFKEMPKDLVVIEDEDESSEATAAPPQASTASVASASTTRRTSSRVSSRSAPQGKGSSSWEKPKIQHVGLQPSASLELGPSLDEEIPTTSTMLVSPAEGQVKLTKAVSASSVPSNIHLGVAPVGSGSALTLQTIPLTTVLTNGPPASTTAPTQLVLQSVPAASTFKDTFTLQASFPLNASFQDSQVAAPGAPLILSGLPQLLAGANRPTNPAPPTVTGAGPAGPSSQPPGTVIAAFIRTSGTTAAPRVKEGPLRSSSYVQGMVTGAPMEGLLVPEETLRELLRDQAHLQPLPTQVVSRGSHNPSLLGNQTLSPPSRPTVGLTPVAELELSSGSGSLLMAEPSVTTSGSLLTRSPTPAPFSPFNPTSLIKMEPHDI
# ETV6, sequence (P41212 whole entry): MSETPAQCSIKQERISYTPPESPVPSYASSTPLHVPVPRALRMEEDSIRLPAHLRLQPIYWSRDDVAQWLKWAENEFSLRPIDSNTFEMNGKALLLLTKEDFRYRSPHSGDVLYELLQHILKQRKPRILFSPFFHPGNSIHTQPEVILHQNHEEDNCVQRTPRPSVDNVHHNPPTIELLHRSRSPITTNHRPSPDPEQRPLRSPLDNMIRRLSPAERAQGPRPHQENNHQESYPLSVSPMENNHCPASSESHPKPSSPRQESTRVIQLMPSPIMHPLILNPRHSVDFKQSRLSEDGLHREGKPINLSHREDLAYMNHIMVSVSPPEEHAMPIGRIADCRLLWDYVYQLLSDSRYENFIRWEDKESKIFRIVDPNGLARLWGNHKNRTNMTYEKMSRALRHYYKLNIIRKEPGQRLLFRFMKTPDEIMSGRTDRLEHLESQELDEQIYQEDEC
# ETV1, sequence (P50549 whole entry): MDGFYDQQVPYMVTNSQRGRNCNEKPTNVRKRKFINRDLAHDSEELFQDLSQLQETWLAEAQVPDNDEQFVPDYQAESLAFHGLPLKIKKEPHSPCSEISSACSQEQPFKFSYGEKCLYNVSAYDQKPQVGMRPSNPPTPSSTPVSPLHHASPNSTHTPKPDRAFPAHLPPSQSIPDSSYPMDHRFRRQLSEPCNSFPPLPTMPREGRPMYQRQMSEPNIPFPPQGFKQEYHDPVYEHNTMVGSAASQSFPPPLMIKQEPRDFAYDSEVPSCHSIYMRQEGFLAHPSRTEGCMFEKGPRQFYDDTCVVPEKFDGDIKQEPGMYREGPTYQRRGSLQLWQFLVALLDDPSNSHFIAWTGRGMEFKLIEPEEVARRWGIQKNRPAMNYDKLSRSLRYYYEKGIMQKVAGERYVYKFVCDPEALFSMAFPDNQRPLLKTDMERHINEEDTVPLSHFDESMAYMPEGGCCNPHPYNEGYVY
# CRX, sequence (O43186 whole entry): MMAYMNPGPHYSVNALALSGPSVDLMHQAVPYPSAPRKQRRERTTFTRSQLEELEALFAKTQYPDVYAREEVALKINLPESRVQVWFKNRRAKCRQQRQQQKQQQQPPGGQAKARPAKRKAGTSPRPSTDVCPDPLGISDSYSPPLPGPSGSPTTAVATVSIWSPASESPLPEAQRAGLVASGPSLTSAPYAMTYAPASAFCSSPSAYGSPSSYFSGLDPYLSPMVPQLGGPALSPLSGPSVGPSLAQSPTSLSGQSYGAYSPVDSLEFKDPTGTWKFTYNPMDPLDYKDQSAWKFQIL
sequence,measurement,setting,value
TTGCAA,binding signal,FEV,"1.12 fold enrichment (6-mer frequency, TF over GST control)"
same,binding signal,ETV5,"1.17 fold enrichment (6-mer frequency, TF over GST control)"
same,binding signal,HSF1,"1.07 fold enrichment (6-mer frequency, TF over GST control)"
same,binding signal,SPIC,"1.09 fold enrichment (6-mer frequency, TF over GST control)"
same,binding signal,ELF4,"1.19 fold enrichment (6-mer frequency, TF over GST control)"
same,binding signal,ELK4,"1.21 fold enrichment (6-mer frequency, TF over GST control)"
same,binding signal,ETV2,"1.22 fold enrichment (6-mer frequency, TF over GST control)"
same,binding signal,ELF3,"1.13 fold enrichment (6-mer frequency, TF over GST control)"
same,binding signal,CRX,"1.12 fold enrichment (6-mer frequency, TF over GST control)"
same,binding signal,ETV1,"1.27 fold enrichment (6-mer frequency, TF over GST control)"
same,binding signal,ERF,"1.15 fold enrichment (6-mer frequency, TF over GST control)"
same,binding signal,ETV3L,"1.19 fold enrichment (6-mer frequency, TF over GST control)"
same,binding signal,ETS2,"1.1 fold enrichment (6-mer frequency, TF over GST control)"
same,binding signal,SPDEF,"1.25 fold enrichment (6-mer frequency, TF over GST control)"
same,binding signal,ETV7,"1.19 fold enrichment (6-mer frequency, TF over GST control)"
same,binding signal,ELF5,"1.12 fold enrichment (6-mer frequency, TF over GST control)"
same,binding signal,ETV3,"1.18 fold enrichment (6-mer frequency, TF over GST control)"
same,binding signal,ETV6,"1.16 fold enrichment (6-mer frequency, TF over GST control)"

# — PMC7862700, “An all-to-all approach to the identification of sequence-specific readers for epigenetic DNA modifications on cytosine”
